Measurements taken from PubChem BioAssay AID602376 (Johns Hopkins Ion Channel Center, 2012).
Measured potencies and affinities stand elsewhere. Inconclusive results are not listed.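 How the source made its calls: active means raises choline transporter activity at one or more tested doses and gives a fitted dose-response curve; inconclusive means no clear call, values can overlap the other calls; inactive means no choline transporter activation at any dose, or no curve.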

biological target: High affinity choline transporter 1 (Homo sapiens) (UniProt Q9GZV3); experiment: human choline transporter potentiators, potency – cell-based, 10-point CRC, membrane potential dye, dose response (AID 602376); settings: HEK293-CHT, choline-induced membrane potential dye, cells express CHT LV-AA mutant; series mostly up to 67 µM; percent activation: at the top concentration
Sequence (Q9GZV3 whole entry, looked up): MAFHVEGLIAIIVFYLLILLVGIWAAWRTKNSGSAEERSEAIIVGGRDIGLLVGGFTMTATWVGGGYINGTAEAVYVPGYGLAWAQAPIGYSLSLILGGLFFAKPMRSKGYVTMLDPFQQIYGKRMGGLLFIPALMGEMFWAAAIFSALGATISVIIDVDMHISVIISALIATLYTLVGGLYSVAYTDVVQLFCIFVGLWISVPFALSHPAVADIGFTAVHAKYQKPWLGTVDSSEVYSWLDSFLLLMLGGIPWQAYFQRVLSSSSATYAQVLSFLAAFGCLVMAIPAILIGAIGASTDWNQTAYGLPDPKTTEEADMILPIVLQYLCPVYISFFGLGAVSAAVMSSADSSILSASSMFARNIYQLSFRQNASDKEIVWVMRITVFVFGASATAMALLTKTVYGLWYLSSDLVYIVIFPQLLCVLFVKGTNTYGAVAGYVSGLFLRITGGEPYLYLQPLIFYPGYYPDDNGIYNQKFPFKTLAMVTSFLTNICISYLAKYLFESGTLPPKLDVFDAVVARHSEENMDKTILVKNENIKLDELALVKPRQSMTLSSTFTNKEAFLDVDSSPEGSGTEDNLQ

Percent activation, inactive:
CCOc1cc(-c2sc(Nc3cc(C)ccc3OC)n[n+]2-c2ccccc2)ccc1OC 77.7%
CCc1cc2c(N3CCN(c4ccccc4)CC3)ncnc2s1 61.9%
COc1ccc(NC(=O)C(c2ccccc2)N2CCN(c3ccccn3)CC2)cc1Cl (stereo not drawn) 49.1%
CCOC(=O)C1(CCc2ccccc2)CCN(Cc2cc(OC)c(OC)cc2OC)CC1 86.5%
O=C(NCCC1=CCCCC1)C1CCN(Cc2cnn(-c3ccccc3)c2-n2cccc2)CC1 33.6%
COc1ccc(C(=O)CSc2nnc(CNC(=O)c3ccco3)n2C)cc1 18.6%
COc1ccccc1C1CC(c2ccc(Cl)cc2)Nc2ncnn21 (stereo not drawn) 65.7%
CC1Cc2cc(S(=O)(=O)N3CCN(c4ccccc4F)CC3)ccc2N1C(=O)C1CC1 (stereo not drawn) 72.5%
CCOC(=O)C1(Cc2ccccc2C(F)(F)F)CCN(Cc2ccon2)CC1 63.5%
CCOC(=O)C1CCN(C(=O)CCc2nnc3ccc(N4CCN(C)CC4)nn23)CC1 10.3%
N#Cc1c(N)oc(-c2ccco2)c1-c1ccco1 29.4%
Cn1c(=O)c(=O)n(C)c2cc(S(=O)(=O)N3CCC(N4CCCCC4)CC3)ccc21 16.4%
CCc1ccc(CN(C)C(=O)CCc2nc3ccccc3n(-c3ccc(OC)cc3)c2=O)cc1 88.1%
CN(Cc1ccc(F)cc1)C(=O)C(c1ccccc1)c1ccccc1 74.1%
O=c1c2ccccc2n(CC(O)CN2CCOCC2)c2ccccc12 (stereo not drawn) 44.9%
Cc1cccc2nc(-c3cccnc3)c(NCCC(C)C)n12 43.5%
Cc1nc(N(C)Cc2ccccc2)c2c(C)c(C)sc2n1 16.8%
CCOC(=O)c1c(C)n(-c2ccccc2)c2ccc(OCCN(C)C)cc12 34.4%
CC(Sc1ccc(Cl)cc1)C(=O)Nc1ccccc1-c1ccccc1 (stereo not drawn) 50.3%
CCOC(=O)c1c(C)nc2ccccc2c1-c1ccccc1 66.6%
CCCCn1c(N)c(N(CCOC)C(=O)c2ccc(COc3ccccc3)o2)c(=O)[nH]c1=O 56.5%
CN1CCN(Cc2nc3ccccc3c(=O)n2Cc2nc(-c3ccccc3F)cs2)CC1 37.2%
O=C(COC(=O)c1c2c(nc3ccccc13)CCCCC2)NCc1ccc2c(c1)OCO2 66.1%
